The source of these data is the supplement of paper PMC12645437, “Orthogonal IMiD-Degron Pairs Induce Selective Protein Degradation in Cells” (ACS Chemical Biology, 2025).

This assay has as its target T1, CRBN, Q96SW2.
T1 chain: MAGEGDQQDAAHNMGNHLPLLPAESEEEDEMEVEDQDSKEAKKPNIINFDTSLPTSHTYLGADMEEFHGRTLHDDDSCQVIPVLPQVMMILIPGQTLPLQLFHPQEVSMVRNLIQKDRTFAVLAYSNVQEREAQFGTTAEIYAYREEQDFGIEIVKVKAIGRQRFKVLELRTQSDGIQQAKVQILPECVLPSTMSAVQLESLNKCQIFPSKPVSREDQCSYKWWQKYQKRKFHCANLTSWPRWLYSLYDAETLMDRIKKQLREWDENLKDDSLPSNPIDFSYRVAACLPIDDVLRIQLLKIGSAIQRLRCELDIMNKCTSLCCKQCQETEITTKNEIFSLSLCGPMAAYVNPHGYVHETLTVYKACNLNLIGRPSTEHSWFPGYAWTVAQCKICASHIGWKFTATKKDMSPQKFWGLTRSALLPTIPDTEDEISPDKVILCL
The assay is described as follows: log2 fold change of degron read counts, EGFP-low vs EGFP+ sorted cells (limma voom), compound-induced degradation; higher = more compound-induced degradation of the degron-EGFP fusion; degrons are variants of IKZF1/3 zinc finger 2; compound dose not given here. Particulars: Jurkat, 18 h.

[1] abbreviates: compound: compound 19 (5-tert-butyl-thalidomide).
Setting [2] is: compound: compound 22 (5-morpholino-thalidomide).
The mark [3] stands for this setting: compound: compound 33 (diphenyl IMiD analogue).

In all, about 8,300 sequences were measured (“log2 fold change of degron read counts, EGFP-low vs EGFP+ sorted cells (limma voom), compound-induced degradation”: median about -1.1, highest 2% from about 3.2 on). The full list was thinned out, with the highest values kept by preference.
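Further: pooled lentiviral library of zinc finger degron-EGFP fusions in mCherry-positive Jurkat cells, FACS-sorted after compound exposure, with degron abundance counted by next-generation sequencing.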

On to LHCNQCGFWCTQKGNLLRHIKL [46L_47H_49N_50Q_52G_53F_54W_55C_67L_, Q9UKT9], for which the “log2 fold change of degron read counts” value was -0.827 under setting [1], -1.3 under setting [2], -1.08 under setting [3] and -0.88 (compound: thalidomide).
The like results for FRCPICGHHFTQKGNLLRHIKL [46F_47R_49P_50I_52G_53H_54H_55F_67L_, Q9UKT9] were, in that order, -2.39, -2.52, -1.52 and -1.56.
Take FSCEICGANFTQKGNLLRHIKL [46F_47S_49E_50I_52G_53A_54N_55F_67L_, Q9UKT9]: the “log2 fold change of degron read counts” value under setting [1] was determined as 2.11, the “log2 fold change of degron read counts” value under setting [2] was 1.59, the “log2 fold change of degron read counts” value under setting [3] is 1.31 and the “log2 fold change of degron read counts” value (compound: thalidomide) was 0.441.
The like results for FLCEICGANFTQKGNLLRHIKL [46F_47L_49E_50I_52G_53A_54N_55F_67L_, Q9UKT9] were, in that order, 0.58, -0.667, 1.21 and 1.75.
On the same counts, the results for FWCEICGANFTQKGNLLRHIKL [46F_47W_49E_50I_52G_53A_54N_55F_67L_, Q9UKT9] are 3.41, 3.78, 2.28 and 1.57.
Consider FYCEICGANFTQKGNLLRHIKL [46F_47Y_49E_50I_52G_53A_54N_55F_67L_, Q9UKT9], for which the “log2 fold change of degron read counts” value was determined as 3.74 under setting [1], 3.68 under setting [2], 2.63 under setting [3] and 1.54 (compound: thalidomide).
The like results for FECEICGANFTQKGNLLRHIKL [46F_47E_49E_50I_52G_53A_54N_55F_67L_, Q9UKT9] were, in that order, 0.0673, -1.05, 2.35 and 2.43.
The like results for FKCEICGANFTQKGNLLRHIKL [46F_47K_49E_50I_52G_53A_54N_55F_67L_, Q9UKT9] were, in that order, -1.06, -1.95, -2.41 and -0.806.
The like results for FFCEICGANFTQKGNLLRHIKL [46F_47F_49E_50I_52G_53A_54N_55F_67L_, Q9UKT9] were, in that order, 3.08, 3.63, 1.75 and 1.6.
As to FACEICGANFTQKGNLLRHIKL [46F_47A_49E_50I_52G_53A_54N_55F_67L_, Q9UKT9], the “log2 fold change of degron read counts” value turned out to be 2.93 under setting [1], 1.89 under setting [2], 1.07 under setting [3] and 0.575 (compound: thalidomide).
On the same counts, the results for FGCEICGANFTQKGNLLRHIKL [46F_47G_49E_50I_52G_53A_54N_55F_67L_, Q9UKT9] are 1.01, 0.765, 1.12 and 0.771.
On the same counts, the results for FTCEICGANFTQKGNLLRHIKL [46F_47T_49E_50I_52G_53A_54N_55F_67L_, Q9UKT9] are 0.227, 1.78, 1.46 and 2.43.
Take FQCEICGANFTQKGNLLRHIKL [46F_47Q_49E_50I_52G_53A_54N_55F_67L_, Q9UKT9]: the “log2 fold change of degron read counts” value was 0.735 under setting [1], 1.47 under setting [2], 1.94 under setting [3] and 3.59 (compound: thalidomide).
On the same counts, the results for FNCEICGANFTQKGNLLRHIKL [46F_47N_49E_50I_52G_53A_54N_55F_67L_, Q9UKT9] are 2.42, 0.457, -0.158 and -0.463.
The like results for FCCEQCGAMFTQKGNLLRHIKL [46F_47C_49E_50Q_52G_53A_54M_55F_67L_, Q9UKT9] were, in that order, -1.3, -2.03, -0.276 and -1.41.
In the case of FHCNVCGARFTQKGNLLRHIKL [46F_47H_49N_50V_52G_53A_54R_55F_67L_, Q9UKT9], the “log2 fold change of degron read counts” value by setting is: under setting [1], 0.139; under setting [2], -0.199; under setting [3], -0.986; (compound: thalidomide) -1.05.
As to LNCPICGFLCTQKGNLLRHIKL [46L_47N_49P_50I_52G_53F_54L_55C_67L_, Q9UKT9], the “log2 fold change of degron read counts” value under setting [1] was -0.106, the “log2 fold change of degron read counts” value under setting [2] was 0.152, the “log2 fold change of degron read counts” value under setting [3] came out at 0.208 and the “log2 fold change of degron read counts” value (compound: thalidomide) was determined as 0.391.
On the same counts, the results for FQCSVCGHDFTQKGNLLRHIKL [46F_47Q_49S_50V_52G_53H_54D_55F_67L_, Q9UKT9] are -3.43, -3.8, -3.18 and -3.17.
The like results for FICNQCGHFFTQKGNLLRHIKL [46F_47I_49N_50Q_52G_53H_54F_55F_67L_, Q9UKT9] were, in that order, -2.52, -2.59, -2.06 and -2.52.
The like results for FKCEICGHFFTQKGNLLRHIKL [46F_47K_49E_50I_52G_53H_54F_55F_67L_, Q9UKT9] were, in that order, -2.55, -2.68, -2.97 and -2.85.
Turning to FQCNVCGACFTQKGNLLRHIKL [46F_47Q_49N_50V_52G_53A_54C_55F_67L_, Q9UKT9], the “log2 fold change of degron read counts” value is -1.23 under setting [1], 0.797 under setting [2], 0.868 under setting [3] and 3.21 (compound: thalidomide).
The like results for LVCPICGFKCTQKGNLLRHIKL [46L_47V_49P_50I_52G_53F_54K_55C_67L_, Q9UKT9] were, in that order, 0.655, 2.13, 0.489 and 2.78.
The like results for LSCPICGFKCTQKGNLLRHIKL [46L_47S_49P_50I_52G_53F_54K_55C_67L_, Q9UKT9] were, in that order, 2.15, 1.87, 0.118 and 1.77.
The like results for LQCPICGFKCTQKGNLLRHIKL [46L_47Q_49P_50I_52G_53F_54K_55C_67L_, Q9UKT9] were, in that order, 0.793, 2.43, 0.554 and 3.4.
For the sequence LFCPICGFKCTQKGNLLRHIKL [46L_47F_49P_50I_52G_53F_54K_55C_67L_, Q9UKT9], the “log2 fold change of degron read counts” value under setting [1] was 2.81, the “log2 fold change of degron read counts” value under setting [2] was 2.98, the “log2 fold change of degron read counts” value under setting [3] came to 1.2 and the “log2 fold change of degron read counts” value (compound: thalidomide) turned out to be 1.42.
Turning to LRCPICGFKCTQKGNLLRHIKL [46L_47R_49P_50I_52G_53F_54K_55C_67L_, Q9UKT9], the “log2 fold change of degron read counts” value was -0.023 under setting [1], -0.151 under setting [2], 0.993 under setting [3] and 1.4 (compound: thalidomide).
On the same counts, the results for LDCPICGFKCTQKGNLLRHIKL [46L_47D_49P_50I_52G_53F_54K_55C_67L_, Q9UKT9] are 0.605, 0.0419, -0.53 and 2.02.
On the same counts, the results for LECPICGFKCTQKGNLLRHIKL [46L_47E_49P_50I_52G_53F_54K_55C_67L_, Q9UKT9] are 0.756, -0.257, 0.961 and 3.26.
With LHCPICGFKCTQKGNLLRHIKL [46L_47H_49P_50I_52G_53F_54K_55C_67L_, Q9UKT9], the “log2 fold change of degron read counts” value under setting [1] was determined as 2.19, the “log2 fold change of degron read counts” value under setting [2] was determined as 2.18, the “log2 fold change of degron read counts” value under setting [3] turned out to be 1.15 and the “log2 fold change of degron read counts” value (compound: thalidomide) worked out at 1.4.
On the same counts, the results for LGCPICGFKCTQKGNLLRHIKL [46L_47G_49P_50I_52G_53F_54K_55C_67L_, Q9UKT9] are 3.67, 1.98, -0.000486 and 1.27.
